Bioassay records from PubChem.
This is a sample that favours compounds with a hit; in the whole collection about 22% have one here.
LmPK inh = blocks Leishmania mexicana pyruvate kinase activity | Q27686 | purified LmPK, Kinase-Glo ATP luminescence, 1 h | Potency, µM (highest dose often 57.5 µM), hits mostly inhibitors | 290,000 tested, 0.37% active
Target sequence (Q27686 whole entry, looked up): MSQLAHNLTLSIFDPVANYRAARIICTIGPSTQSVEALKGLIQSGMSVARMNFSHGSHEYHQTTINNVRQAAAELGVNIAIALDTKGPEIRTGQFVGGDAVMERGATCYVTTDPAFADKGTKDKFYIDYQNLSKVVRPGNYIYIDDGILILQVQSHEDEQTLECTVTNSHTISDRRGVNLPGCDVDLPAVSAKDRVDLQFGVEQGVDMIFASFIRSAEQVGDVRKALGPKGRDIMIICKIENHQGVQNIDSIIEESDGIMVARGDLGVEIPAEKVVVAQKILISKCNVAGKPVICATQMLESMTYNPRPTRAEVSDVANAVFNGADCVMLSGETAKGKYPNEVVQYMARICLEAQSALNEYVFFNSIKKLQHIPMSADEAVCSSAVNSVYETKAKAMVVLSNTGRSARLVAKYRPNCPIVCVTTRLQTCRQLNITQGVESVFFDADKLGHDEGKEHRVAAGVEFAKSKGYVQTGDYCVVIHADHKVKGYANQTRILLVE
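In 50 mM imidazole pH 7.2 with 7 mM MgCl2, LmPK (0.1 nM) turned over PEP (0.5 mM) and ADP (0.1 mM) for 1 h at room temperature. Luciferase read-out of ATP.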
Pf growth 96h = P. falciparum growth inhibition at 96 hours | Potency, µM (highest dose often 28.7 µM), actives largely listed as inhibitors | P. falciparum luciferase reporter growth, 96 h | AID 504834 | 320,000 tested, 6.9% active
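Luminescence readout: decreased luciferase signal marks inhibited growth of reporter-expressing P. falciparum in infected red cells (2% hematocrit, 0.05% parasitemia final), exposed to compound two generations (96 h, 37 C, 5% CO2).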
Pf growth 48h = P. falciparum growth inhibition at 48 hours (one generation) | Potency, µM (titrated, usually from 28.7 µM), most hits filed as inhibitors | 310,000 tested, 5.9% active | P. falciparum luciferase growth in erythrocytes, 48 h
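A one-generation exposure of luciferase-tagged malaria parasites in RPMI 1640/Albumax erythrocyte culture, 37 C and 5% CO2. Inhibition is inferred from decreased luminescence after adding detection reagent.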
CHX counter = counter-screen for Shiga toxin inhibitors: cycloheximide protein synthesis inhibition; cell reporter, cycloheximide protein synthesis inhibition counterscreen; max response, %; 300,000 tested, 12% active; in the data active = max response mostly above about 13%, no sharp cut-off; inactive = mostly below about 14%; also: read at 38.3 µM for the half of the compounds with a filed dose
Shiga inhibitor = inhibitors of Shiga toxin in Vero cells | Vero cells, Shiga toxin protein synthesis inhibition reporter | inhibition, % at 38.7 µM | 290,000 tested, 9.2% active; in the data active = inhibition mostly above about 28%, no sharp cut-off; inactive = mostly below about 43%
Numbers stand for hits; . = inactive; ? = inconclusive; / = no result shown; [ ] = remark or other dose. Unless noted, calls follow the shape of the dose curve; as a rule, active = well fitted inhibition curve with a large enough effect; inconclusive = small, poorly fitted or top-dose-only effect, or another doubt; inactive = no such curve, though single readings can be large or run the other way.

SMILES	LmPK inh	Pf growth 96h	Pf growth 48h	CHX counter	Shiga inhibitor
CC1Cc2cc(S(=O)(=O)N3CCN(c4cccc(Cl)c4)CC3)ccc2N1C(=O)C1CC1 (stereo not drawn)	.	?	?	.	.
CCOc1cc(NC(=O)c2ccco2)c(OCC)cc1NC(=O)c1cc(OC)c(OC)c(OC)c1	.	.	?	.	.
COc1ccc(-c2nnc(SCC(=O)N3CCOCC3)o2)cc1	.	/	.	.	122.2
CC(=O)N(C)c1nnc(-c2ccccn2)s1	.	.	.	15	.
COC(=O)c1ccc(OCC(=O)c2ccc(C)c(C)c2)cc1	.	.	.	24	82
CCOC(=O)c1cc2c(ccn2-c2ccc(F)cc2)n1CC(=O)NC(C)(C)C	.	.	?	.	.
CCCCOc1ccc(C(=S)N2CCC(C(N)=O)CC2)cc1	.	.	.	38	105
Cc1cccnc1NC(=O)CCCNC(=O)c1ccc(Cl)cc1	/	.	.	/	/
Cc1cccnc1NC(=S)NC(=O)/C=C/c1ccccc1	.	.	?	31	78
COC(=O)c1ccc(CSc2nc3ccccc3c(=O)n2-c2ccccc2)o1	.	/	.	.	.
CCOC(=O)N1CCC(N2CCCC(CO)(Cc3cccc(OC)c3)C2)CC1 (stereo not drawn)	.	3.3µM	?	.	.
Cc1nc2ccc([N+](=O)[O-])cc2c(=O)n1Cc1ccc(Br)cc1	.	3.3µM	.	.	.
CCOc1c(Cl)cc(/C=C/C(=O)N(CC)CC(=O)NCc2cccs2)cc1OC	/	.	?	/	/
COc1ccc(CNC(=O)c2nccnc2CO)cc1	.	8.3µM	.	.	.
COc1ccc(NC(=S)N2CCC(N(C)CC3CCCO3)CC2)cc1Cl (stereo not drawn)	.	6.6µM	.	.	.
COc1ccc(C(C(=O)NC2CCCCC2)N(C(=O)CCl)c2ccc(C)cc2)cc1 (stereo not drawn)	.	.	.	.	.
Cc1cc(C)cc(N(CCC#N)C(=O)COC(=O)c2ccccc2SCC(=O)N2CCCC2)c1	.	11.7µM	?	.	.
CCC(=O)NC[C@H](Cc1ccc(OCCc2nc(-c3ccccc3)oc2C)cc1)N/C(C)=C\C(=O)c1ccc(C(F)(F)F)cc1	/	/	/	.	.
CC(=O)C1=NN(c2ccccc2)C2(S1)S/C(=C\c1ccccc1)C(=O)N2c1ccccc1 (stereo not drawn)	.	/	12µM	.	.
CCC1=C(OC(=O)N(CC)CC)N2C(=O)OC(=NCC(=O)OC)[C@]2(Cc2ccccc2)[C@H]2C1=CC[C@H]1C(=O)NC(=O)[C@H]12	.	?	?	.	.
O=[N+]([O-])c1cccc(NNS(=O)(=O)c2ccccc2F)c1	.	.	.	.	.
COC(=O)C1=C(Nc2cc(Cl)cc(Cl)c2)CSC1	.	.	.	.	.
O=C1NC(=O)/C(=C/c2cccc3ccccc23)S1	.	.	.	16.7	.
CC(=O)C[C@H](O)CC(=O)[C@H]1OC(=O)[C@H](C)C/C=C\Cc2ccccc21	/	.	.	/	/
CCOc1ccc2oc(C(=O)NCc3ccccc3CN3CCCC3)c(C)c2c1	/	9.3µM	9.3µM	/	/
SMILES	LmPK inh	Pf growth 96h	Pf growth 48h	CHX counter	Shiga inhibitor
CC(C)C[C@@]12C(=O)N(c3cccc(F)c3)C(=O)N1[C@H](c1ccc(F)cc1)[C@@H]1C(=O)N(C3CCCCC3)C(=O)[C@@H]12	/	?	10.4µM	/	/
O=C(N/N=C/c1cccc(Br)c1)c1ccc(Cn2cc(Br)cn2)o1	.	?	.	.	55.8
O=C(NCCSc1ccccc1)c1ccccc1	.	/	.	31	114
O=C(C(c1ccccc1)c1ccccc1)N1CC[C@@]2(O)CCCC[C@H]2C1	.	.	.	.	.
COc1ccc(N(C(=O)CCl)C(C(=O)NC2CCCCC2)c2cccnc2)cc1 (stereo not drawn)	.	?	?	.	.
CC(=O)Nc1ccccc1-c1nnn(CC(=O)Nc2ccc3c(c2)OCCO3)n1	.	.	.	24.5	.
COc1cccc(Nc2ncnc3nc[nH]c23)c1	.	?	.	16	50
O=C(CN1C(=O)NC2(CCCc3ccccc32)C1=O)Nc1cc(F)ccc1F (stereo not drawn)	/	.	.	/	/
CCN(CC)CCNC(=O)c1ccc(NC(=O)c2c(C)nn(-c3ccc(F)cc3)c2Cl)cc1	.	.	?	.	.
N/C(=N\OC(=O)Nc1ccccc1)c1ncc([N+](=O)[O-])s1	.	?	?	28	.
Cc1nn(CC(=O)Nc2ccc(Cl)cc2Cl)c(=O)c2ccccc12	.	.	.	.	/
O=C(COc1ccccc1F)Nc1c2c(nn1-c1ccccc1)CS(=O)(=O)C2	.	?	?	.	.
CC12CCC(=O)N1C(C(=O)Nc1cccc(S(=O)(=O)N3CCCCCC3)c1)CS2 (stereo not drawn)	/	13µM	.	/	/
CCC(=O)N(c1nnc(SCC(=O)Nc2ccc(N3CCOCC3)cc2)s1)C1CC1	/	.	.	/	/
CCC(=O)/C=C1/Sc2ccccc2N1CC	.	.	.	29.4	121.2
CC(NC(=O)COC(=O)C1CCN(c2ccc(C(F)(F)F)cn2)CC1)c1ccc(Br)cc1 (stereo not drawn)	.	.	.	.	.
C=CCNC(=O)c1ccc(-n2cccc2)cc1	.	.	.	29.6	.
COc1ccc(CCC(=O)NCc2ccc3c(c2)OCO3)cc1	.	.	.	.	.
COc1ccc(CNC(=O)[C@@H](NC(=O)C2CCN(C(=O)[C@@H](N)CCSC)CC2)C(C)C)cc1	.	.	.	.	.
O=c1c(Cc2ccc(F)cc2)c(O)ccn1CCCn1ccnc1	.	.	.	.	.
CCOc1ccc(C2=CSC3=NCCN23)cc1	.	.	?	.	.
O=C(Nc1ccc(N2CCN(Cc3ccccc3F)CC2)cc1)c1ccc([N+](=O)[O-])o1	.	?	1.85µM	.	.
Cn1c2c(c(=O)c3ccccc31)CCCC2	.	?	.	.	.
Cc1ccc(S(=O)(=O)N2CCCCC2)c2nsnc12	.	.	.	.	.
CCc1nonc1NC(=O)c1oc2cc(Br)ccc2c1C	.	?	9.28µM	15.4	.
